The values that follow come from ChEMBL document CHEMBL3988442, “University of Dundee, Small-Polar-MMV Screening Library” (2021).

Molecules are shown by their SMILES. In all, about 69,000 compounds went through this assay and about 950 (1.4%) showed an effect of 50% or more. This excerpt belongs to a sample that is enriched for strong results.

This assay concerns Mycobacterium tuberculosis. The assay is described as follows: Cornell M. t heat shock assay. Note: in the data most compounds retested in dose-response had high values. It is filed as functional, organism-based. On the set-up: dose or concentration left out as unconfirmed.
`CCN1CCn2c(C)cnc2C12CCN(C(=O)COC)CC2.O=C(O)C(F)(F)F.O=C(O)C(F)(F)F`: the “Percent Effect” value is on record as -13.45%.
To `CC(=O)Nc1nc(C(=O)N2CCCC(c3cc(C)[nH]n3)C2)cs1` (centres undefined) belongs -17.82%; to `CCc1cc(N(C)Cc2[nH]nc3c2CCC3)nc(N2CCOCC2)n1`, -16.74%.
To `CN(C)S(=O)(=O)c1ccc(-c2nc(C#N)c(NC3CC3)o2)o1` belongs 78.01%.
As for `Cc1nc(C2(O)CCCNCC2)sc1CCOc1ccc(F)c(F)c1.Cl` (centres undefined), the figure is -9.071%.
In the case of `O=C(O)C(F)(F)F.O=C(c1ccco1)N1CC[C@@H]2CN(C3CCOCC3)CCO[C@@H]2C1`, the “Percent Effect” value is 13.99%.
To `Cc1nc(CN2CCOC(Cn3cccn3)C2)no1` (centres undefined) belongs -15.93%; to `COc1cccc(C(=O)N2C[C@H]3CC[C@@H]2CN(Cc2cscn2)C3)c1`, -27.99%; to `CCn1ncc2c1C(COC)CN(Cc1ccc(F)cc1)C2.O=C(O)C(F)(F)F.O=C(O)C(F)(F)F` (centres undefined), -13.12%.
To `NC(=O)c1ccc(CN2C(=O)C3(CCNCC3)Nc3ccccc32)cc1` belongs 0.2477%.
To `O=C(NCCC1=CCCCC1)c1cc(-c2ccc(O)cc2)n[nH]1` belongs 57.62%; to `Cc1ccc(C2(CN3CCN(Cc4cn(C)nc4C)CC3)CC2)cc1.Cl`, 5.814%.
In the case of `COc1ccc(CN2CCC3(CC2)CCN(CCN(C)C)C3=O)cc1.O=C(O)C(F)(F)F.O=C(O)C(F)(F)F`, the “Percent Effect” value was -10.28%.
As for `c1ccc(CN2C[C@H]3CC[C@@H]2CN(Cc2nnc(C4CC4)o2)C3)cc1`, the “Percent Effect” value is listed as -5.775%.
As for `CC(=O)N1C[C@@H]2CC[C@H](C1)N(S(=O)(=O)c1cc(F)ccc1C)C2`, the figure is -2.155%.
To `CC(c1ccccc1Cl)N(C)Cc1nc2c(cnn2C)c(=O)[nH]1` (centres undefined) belongs -6.582%; to `Br.O=C(CN(C1=NCCCCC1)c1ccc(Cl)cc1)c1ccccc1`, 102%.
To `CN1CC(=O)c2sc(NCCc3ccccc3)nc2C1` belongs -13.74%; to `c1cnc(N2C[C@@H]3CC[C@H](C2)N(Cc2ccsc2)C3)nc1`, 15.45%; to `CCOCC1CN(Cc2cnn(C)c2)Cc2nn(CC3CC3)cc21.O=C(O)C(F)(F)F` (centres undefined), 2.131%.
Turning to `Cn1ccnc1-c1ccc(NC[C@H]2CCc3ccccc3O2)nn1`, the “Percent Effect” value turned out to be 50.1%.
As for `Cn1ncc2c1CN(Cc1ccc(F)cc1)CC2COCC1CC1.O=C(O)C(F)(F)F.O=C(O)C(F)(F)F` (centres undefined), the figure is -18.92%.
To `CN(C)C(=O)CN1CCC2(CCCN(Cc3cccn3C)C2)C1=O.O=C(O)C(F)(F)F` (centres undefined) belongs 8.62%; to `CN(Cc1ccnc2ccccc12)C1CCS(=O)(=O)C1.O=C(O)CC(O)(CC(=O)O)C(=O)O` (centres undefined), 6.818%; to `C[C@@H](N)C(=O)N1CC2(CCNCC2)c2cc(Cl)ccc21.Cl.Cl`, -22.5%.
As for `O=C(O)C(F)(F)F.O=C(c1ccc[nH]1)N1CCc2onc(COc3cccnc3)c2C1`, the figure is 7.093%; as for `O=C(O)C(F)(F)F.O=C(O)C(F)(F)F.O=C1CO[C@@H]2CN(Cc3ccsc3)C[C@H]2N1Cc1ccncc1`, 1.203%.
With `COc1cc(C)sc1C(=O)NCCNc1ccccc1`, the “Percent Effect” value was 57.16%.
Take `COc1cccc(CN(C)Cc2ccccc2C#N)c1OC`: the “Percent Effect” value is on record as -6.46%.
`CCN1CCC2(CC1)CC(NC(=O)c1csnn1)c1ccccc1O2.O=C(O)C(F)(F)F` (centres undefined): the “Percent Effect” value turned out to be 54.1%.
To `CS(=O)(=O)CCC(=O)Nc1nccn1Cc1ccccc1Cl` belongs 51.39%.
With `O=C(O)C(F)(F)F.O=C(c1ccnnc1)N1C[C@H]2CCC[C@@]2(COCc2ccccn2)C1`, the “Percent Effect” value is reported as -25.48%.
Regarding `CSCCC1c2nc[nH]c2CCN1Cc1cc(Cl)ccc1O` (centres undefined), the “Percent Effect” value turned out to be 106.2%.
Consider `COc1cc2cc(C)c(SCCN3CCCC3)nc2cc1OC.Cl`, for which the “Percent Effect” value amounted to 5.186%.
On to `COc1cc(N2CC[C@@H](O)[C@@H]2Cc2cccnc2)ncn1.O=C(O)C(F)(F)F`, for which the “Percent Effect” value stood at 0.6687%.
To `O=C(Cc1ccccc1)N1C[C@@H]2OCCN(CC3CCCO3)[C@@H]2C1.O=C(O)C(F)(F)F` (some centres undefined) belongs -18.47%; to `O=C(O)C(F)(F)F.O=C(O)C(F)(F)F.c1cnn(CCCO[C@@H]2CN(C3CCOCC3)[C@@H]3CCCO[C@@H]32)c1`, -22.39%.
In the case of `CCCC(=O)N(CCCN1CCOCC1)c1nc2c(C)ccc(Cl)c2s1.Cl`, the “Percent Effect” value is 99.14%.
To `O=C(Cn1c(=O)oc2ccccc21)NCC(O)c1ccc2c(c1)CCO2` (centres undefined) belongs -3.535%; to `Cc1cc(NCc2cccc(C#N)c2)ccc1Br`, -0.9935%; to `Cc1noc(NCc2ccc(F)cc2)n1`, -14.89%.
To `COCCO[C@H]1CCN(Cc2cccnc2)[C@H]1Cc1cccnc1.O=C(O)C(F)(F)F.O=C(O)C(F)(F)F.O=C(O)C(F)(F)F` belongs -30.96%.
To `Cc1noc(COCC(=O)Nc2ccc(Br)c(C)n2)n1` belongs 3.251%; to `COc1cccc(OCCNCc2ccccc2)c1.O=C(O)C(=O)O`, -6.728%; to `Cc1ccc(O)c(CN(CCCn2ccnc2)Cc2ccc(C)s2)c1.O=C(O)CC(O)(CC(=O)O)C(=O)O`, 105.6%.
Consider `NC(=O)c1ccc(CNC(=O)Nc2cn[nH]c2)cc1`, for which the “Percent Effect” value is reported as -17.84%.
On to `O=C(CCN1CCCN(c2nccs2)CC1)Nc1ccccc1`, for which the “Percent Effect” value is reported as -8.927%.
To `Cc1ncc(CNCCO)c2cc(C(=O)c3ccc(Br)cc3)oc12.Cl` belongs 80.79%; to `CN(C)[C@@H]1CN(C(=O)Cc2cccc(F)c2)[C@@H]2CCCO[C@H]12.O=C(O)C(F)(F)F`, -1.237%.
As for `O=C(c1ccccn1)N1CCCN(Cc2nnc(C3CC3)o2)CC1`, the figure is 27.04%; as for `CC1(C)CC(N2Cc3nc(N4CCCC4)ncc3C2=O)CC(C)(C)N1`, 8.213%; as for `O=C(O)C(F)(F)F.O=C1[C@H]2CN(Cc3nccs3)C[C@H]2CN1c1cncnc1`, -2.915%.
As for `CCCNC(=O)NC(=O)CNC(C)(C)c1ccc2c(c1)OCCO2`, the figure is 99.39%; as for `CS(=O)(=O)N1CCCC1c1cccc(Cc2ccccc2F)n1` (centres undefined), -7.758%; as for `CC(C)COC(=O)N1CC(=O)N(CCc2ccccc2)CC(O)C1` (centres undefined), 34.47%.
As for `COCCN(Cc1cc(O)nc2ccccc12)C(=O)NC(C)C`, the “Percent Effect” value was found to be 104.4%.
To `Cc1ccc2c(c1)OCCCC2NCc1nnc2n1CCCCC2` (centres undefined) belongs -7.759%.
As for `Cn1cnc2c1CCN(CCCc1ccccc1)C2`, the figure is 8.155%; as for `NC(=O)CN1CCC(c2noc3cc(F)ccc23)CC1`, -31.79%.
As for `CC(C)C(=O)N1CCC(n2nc(-c3ccco3)ccc2=O)CC1`, the figure is 1.271%; as for `CN(C)CCOCC1CN(Cc2ccncc2)Cc2nnn(C)c21.O=C(O)C(F)(F)F.O=C(O)C(F)(F)F.O=C(O)C(F)(F)F` (centres undefined), -16.03%; as for `COc1ccccc1CN1CCc2c(nc(-c3ccccn3)[nH]c2=O)C1`, 93.29%.
For `Cc1nn(C)c2nc(-c3ccccn3)nc(NCCC3CCCN3C)c12` (centres undefined), the “Percent Effect” value is on record as -21.22%.
As for `COCCn1ccc(=O)c(OCC(=O)Nc2ccc(Br)cc2)c1C`, the figure is 17.79%; as for `Cl.FC(F)CNc1cnc(C2CCNCC2)cn1`, 9.975%.
Regarding `CC(C)C[C@H](N)COc1cccc(F)c1Oc1ccc(Cl)cc1`, the “Percent Effect” value worked out at 105.7%.
Consider `Cc1noc(C)c1CCC(=O)N1CCN(CCn2cncn2)CC1`, for which the “Percent Effect” value turned out to be 78.74%.
Take `O=C(O)C(F)(F)F.O=C(O)C(F)(F)F.c1cnn(CCCO[C@@H]2CC[C@H]3[C@H]2OCCN3CC2CC2)c1`: the “Percent Effect” value was -27.44%.
As for `CC(=O)Nc1nc(CN2CCCC2Cn2cccn2)cs1` (centres undefined), the figure is -5.465%; as for `CC(c1ccco1)N(C)Cc1cccc(C(=O)Nc2nccn2C)c1` (centres undefined), 105%; as for `Cc1cnn(CC2CCCN2Cc2ncc(-c3ccc(F)cc3)o2)c1` (centres undefined), -10.3%.
Regarding `CC(C)(C)c1nc(CNC2CCCN(c3cccnn3)C2)no1` (centres undefined), the “Percent Effect” value worked out at 53.11%.
As for `Cl.Cl.Clc1cccc(C[C@@H]2NCCC[C@@H]2Nc2ccccc2)c1`, the figure is 104.8%.
To `Cc1nc(N(C)C)nc2c1COCC21CCN(CC2CC2)C1.O=C(O)C(F)(F)F` (centres undefined) belongs 4.702%; to `O=C(O)C(F)(F)F.O=C(c1ccoc1)N1CC[C@@H]2O[C@@H](COCCN3CCCC3)CC[C@@H]21`, -1.941%; to `CCn1nc(C)c2nc(C(C)C)nc(NCCc3ccc(O)cc3)c21`, -11.29%.
To `CCc1nc(C2CCCN2Cc2nccn2Cc2ccccc2)no1` (centres undefined) belongs 20.06%; to `CCC(C)S(=O)(=O)N1CCc2nc(C3CCNCC3)ncc2C1.Cl` (centres undefined), -3.075%.
Regarding `CCCOc1ccccc1CN[C@@H]1CCC[C@H]1Cc1cc(C)no1.O=C(O)CC(O)(CC(=O)O)C(=O)O`, the “Percent Effect” value turned out to be -26.27%.
As for `Cc1nc(CN2CCCC(N(C)c3ccc(C#N)cn3)C2)no1` (centres undefined), the figure is -30.96%; as for `CNc1ncc2c(n1)CN(Cc1ccc(Cl)cc1)C2=O`, -7.307%.
To `CN1CCCC(c2cncc(C(=O)NCc3ccccc3Cl)n2)C1.O=CO` (centres undefined) belongs 5.616%; to `CCn1cc2c(n1)CN(Cc1nccs1)CC2COCC1CC1.O=C(O)C(F)(F)F` (centres undefined), 3.982%; to `O=C(O)C(F)(F)F.O=C(c1ccncc1F)N1CC[C@@H]2OC(COCC3CC3)CC[C@@H]21` (some centres undefined), -24.6%.
As for `CCN(Cc1nc(COC)no1)C(=O)CCn1c(C)cc2ccccc21`, the figure is 35.71%; as for `O=C(c1nn(-c2ccccc2F)cc1O)N1CCCCC1`, 22.71%; as for `Cc1cccc(CN2CC[C@@H]3[C@@H]2CCN3C(=O)c2cc(C)on2)n1.O=C(O)C(F)(F)F`, -16.64%.
Turning to `CN1CC(=O)N(c2ccsc2)CC12CCN(C(=O)Nc1ccccc1)C2.O=C(O)C(F)(F)F` (centres undefined), the “Percent Effect” value is -18.81%.
On to `O=C(O)C(F)(F)F.O=C(O)C(F)(F)F.O=S(=O)(c1cccnc1)N1C[C@H]2CCC[C@@]2(COc2ccccn2)C1`, for which the “Percent Effect” value is given as -13.75%.
To `CSc1ccc(C(=O)N2CC(=O)N(Cc3ccccc3)CC(O)C2)cc1` (centres undefined) belongs 28.35%; to `Cn1cc(-c2nc(CN3CCc4c(ncn4C)C3)cs2)cn1`, -15.5%; to `COc1cc(CNC(c2ccccc2)c2nccn2C)cc(OC)c1` (centres undefined), 110.9%.
To `O=C(O)C(F)(F)F.O=C(O)C(F)(F)F.O=C1[C@H]2CN(Cc3cccs3)C[C@H]2CN1CCN1CCCC1` belongs -16.55%; to `Cc1c[nH]c(CN2CCC3(CCCN(Cc4ccc(F)c(F)c4)C3)C2)n1` (centres undefined), 58.72%.
